Experimental findings from PubChem BioAssay (NCATS) are described below.

Results filed as inconclusive are left out. Active and inactive are the calls of the source. The call rests on the fitted dose curve; in most records, active means well fitted inhibition curve with a large enough effect; inconclusive means small, poorly fitted or top-dose-only effect; inactive means flat fitted curve, though single readings scatter.

This experiment deals with CRL-7250. Nature of the experiment: qHTS assay to identify novel small-molecules to repurpose for Merkel cell carcinoma treatment (AID 1296009). Further: nearly all actives have a fitted effect of over 60% in size. The note with it: MCC and control cell lines, CellTiter-Glo viability, 72 h; series mostly up to 92 µM; activity change, negative = cytotoxicity: at the top concentration. Put shortly: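 72 hr, 37 degree celsius; NPC 8-pt / MIPE 11-pt dose response; compound pinned in DMSO; CellTiter-Glo, 10 min RT, luminescence; normalized to no-cell and DMSO controls.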
As to `CNc1cc2[nH]c(=O)n(-c3ccc(NC(=O)NS(=O)(=O)c4ccc(Cl)s4)cc3)c(=O)c2cc1F`, the compound was called inactive.

Consider `COC(=O)C1=COC(OC2OC(CO)C(O)C(O)C2O)C2C(COC(=O)/C=C/c3ccc(O)cc3)C(O)C(O)C12` (centres undefined), for which the “outcome” value was “inactive [at 17.4 µM]”.

Turning to `O=C(/C=C/c1ccc(O)cc1)OCC1OC(O)C(OC2OC(CO)C(O)C(O)C2O)C(O)C1O` (centres undefined), the “outcome” value was “inactive [at 17.4 µM]”.

Take `C=C1C(=O)O[C@@H]2C[C@H](C)[C@@]3(O)C=C(C(C)=O)[C@]4(CC3C[C@H]12)C(=O)O[C@H]1C[C@@H](C)C(CCC(C)=O)=CC[C@H]14` (some centres undefined): the “outcome” value is “inactive [at 17.4 µM]”.

On to `CC/C=C\[C@H](O)[C@H](O)C1=C(C)C(=O)[C@]2(O1)C(=O)N[C@@](O)(C(=O)c1ccccc1)[C@@H]2O`, for which the “outcome” value was “inactive [at 17.4 µM]”.

Take `COc1ccc(/C=C/C(N)=O)cc1OC`: the outcome was inactive.

`COc1cc2c(cc1OC)N1C(=O)C[C@]34C=CCN5CC[C@@H]2[C@@H](CC3)[C@]514`: the outcome was inactive.

`C=C1CC/C=C(/CO)C(=O)C[C@@H]2[C@@H]1C[C@@]2(C)COC(C)=O`: the outcome was inactive.

As to `COc1ccc(C2COc3cc(O)ccc3C2)c(O)c1OC` (centres undefined), the compound was called inactive.

On to `C/C=C(\C)C(=O)OCC1OC(OC2OC(CO)C(O)C(O)C2O)C(O)C(O)C1O` (centres undefined), for which the “outcome” value is “inactive [at 17.4 µM]”.

Turning to `COC(=O)c1c(CC=C(C)C)c(OC2OC(CO)C(O)C(O)C2O)c2ccccc2c1OC1OC(CO)C(O)C(O)C1O` (centres undefined), the “outcome” value is “inactive [at 17.4 µM]”.

For `COc1c2c(c(C)c3c1C(=O)OC3)OC1(C)CC(O)C34OC(OC)(OC3(C)C)C(O)CC4(C)C1C2` (centres undefined), the “outcome” value was “inactive [at 17.4 µM]”.

As for `CN(C)c1ccc(C2O[C@@H](c3ccccc3)C[C@H](c3ccccc3)O2)cc1` (some centres undefined), the call was inactive.

For the compound `CC(C)C1NC(=O)C(CC2(O)c3ccccc3N3C(=O)C(Cc4ccccc4)NC32)NC1=O` (centres undefined), the “outcome” value was “inactive [at 17.4 µM]”.

Take `C/C=C/C=C/C(CC(=O)O)Nc1ccc(C=O)cc1` (centres undefined): the compound was classed as inactive.

Consider `CC1CCC2(C(=O)OC3OC(COC4OC(CO)C(O)C(O)C4O)C(O)C(O)C3O)CCC3(C)C(=CCC4C5(C)CCC(O)C(C)(C(=O)O)C5CCC43C)C2C1(C)O` (centres undefined), for which the outcome is “inactive [at 9.27 µM]”.

Regarding `CC(C)CC(=O)n1cc(C(N)=O)c(=O)cc1C(O)c1ccccc1` (centres undefined), the outcome was inactive.

For `C[C@@H]1O[C@@H](O[C@H]2[C@H](O)[C@@H](O)[C@H](OC[C@H]3O[C@@H](OC(=O)[C@]45CCC(C)(C)C[C@H]4C4=CCC6[C@@]7(C)C[C@@H](O)[C@H](O)[C@@](C)(CO)C7[C@H](O)C[C@@]6(C)[C@]4(C)CC5)[C@H](O)[C@@H](O)[C@@H]3O)O[C@@H]2CO)[C@H](O)[C@H](O)[C@H]1O` (some centres undefined), the outcome was “inactive [at 9.27 µM]”.

Turning to `CC(C)OC(=O)N1CCC(Oc2ncnc3c2cnn3-c2ccc(S(C)(=O)=O)cc2F)CC1`, the call was inactive.

Regarding `C[C@]12CCC(=O)C=C1[C@@H](O)C[C@@H]1[C@@H]2[C@@H](O)C[C@@]2(C)[C@H]1CC[C@]2(O)C(=O)CO`, the compound was classed as inactive.

On to `CC1C(=O)CC2C3C(O)CC(C(=O)O)C12CC3(C)C` (centres undefined), for which the result was inactive.

Take `COc1cc(CC2COC(c3ccc(OC4OC(CO)C(O)C(O)C4O)c(OC)c3)C2CO)ccc1O` (centres undefined): the “outcome” value was “inactive [at 17.4 µM]”.

`O=C1C(Cl)=C(N2CCOCC2)C(=O)N1c1ccc(Cl)c(Cl)c1`: the “outcome” value was “inactive [at 17.4 µM]”.

In the case of `COc1cc(C(CO)C(OC2OC(CO)C(O)C(O)C2O)c2ccc(O)c(OC)c2)ccc1O` (centres undefined), the “outcome” value was “inactive [at 17.4 µM]”.

On to `CCC(C)/C=C(C)/C=C/C1=CC2=CC(=O)C(C)(O)C(OC(C)=O)C2CO1` (centres undefined), for which the result was inactive.

For `CC(=O)OCC1=C[C@H](O)[C@@H]2C(C(=O)O)=CO[C@@H](O[C@@H]3O[C@H](CO)[C@@H](O)[C@H](O)[C@H]3O)[C@H]12`, the “outcome” value is “inactive [at 17.4 µM]”.

In the case of `O=C(Cn1c2ccccc2c2nc3n(c(=O)c21)CCS3)N1CCCC1`, the compound was classed as inactive.

Turning to `COC1C=C([C@@H]2CC=C3[C@@]4(C)C(CC[C@]32C)[C@@]2(C)C=CC(=O)C(C)(C)C2C[C@H]4OC(C)=O)C(=O)O1` (some centres undefined), the “outcome” value was “inactive [at 17.4 µM]”.

Turning to `CC(=O)O[C@@H]1CC2C(/C=C(\C)C(=O)[C@@]3(O)C[C@@H](C)[C@H](OC(=O)c4ccccc4)C3/C=C/1C)C2(C)C` (some centres undefined), the “outcome” value was “inactive [at 17.4 µM]”.
